Source: PubChem BioAssay (National Center for Advancing Translational Sciences (NCATS))
VACV Venus inh – inhibitors of vaccinia virus (Venus reporter) | Vaccinia virus Venus reporter expression, fluorescence | Potency, µM (titrated, usually from 36.5 µM), without a hit: at the highest dose activity change, negative = inhibition, hits mostly inhibitors | hit rate 0.46% among 330,000 | AID 720580; calls by dose curve; tested in A549 cells; also: nearly all actives have a fitted effect of over 30% in size
LASV entry inh – inhibitors of Lassa virus binding or cell entry. hit rate 1.2% among 300,000. Potency, µM (highest dose often 37.9 µM), without a hit: at the highest dose activity change, negative = inhibition, most hits filed as inhibitors. Lassa virus pseudotype entry inhibition, cell reporter; calls by dose curve; tested in HEK293 cells; also: nearly all actives have a fitted effect of over 50% in size
FMDV inh – antivirals against foot and mouth disease virus. FMDV antiviral cell-based qHTS. Potency, µM (titrated, usually from 57.9 µM), for the others: top-dose activity change, negative = inhibition, usual class: inhibitors. hit rate 1.2% among 410,000. AID 1159524; calls by dose curve; tested in HEK293T cells; also: read-out not given here; nearly all actives have a fitted effect of over 45% in size
Vaccinia mCherry – inhibitors of vaccinia virus infection (mCherry reporter signal) | Vaccinia virus mCherry reporter infection, fluorescence | Potency, µM (series often up to 36.5 µM), inactives show at the highest dose activity change, negative = inhibition, actives largely listed as inhibitors | hit rate 0.63% among 310,000 | AID 720579; calls by dose curve; tested in A549 cells; also: nearly all actives have a fitted effect of over 35% in size
MARV entry inh – blocks Marburg virus binding to or entry into cells | Marburg virus pseudotyped entry inhibition, cell reporter | Potency, µM (highest dose often 37.8 µM), inactives show at the top dose activity change, negative = inhibition, actives largely listed as inhibitors | hit rate 1.8% among 300,000 | AID 540276; calls by dose curve; tested in HEK293 cells
* marks the source's active call; other numbers are inactive results; ! = repeats disagree; [ ] = dose if it differs, or a comment. In the library only some 3.2% were active in any assay of this set; here they are far more common. % is scaled to controls: 0 for no effect and ±100 for the full control effect; potency is read from the fitted curve at half-maximal effect.

What do the screens show for `Cc1ccc(C)c(S(=O)(=O)N2CCN(Cc3ccc(O)c4ncccc34)CC2)c1`?
VACV Venus inh: inconclusive; LASV entry inh: 9.2µM*; FMDV inh: -5.2%; Vaccinia mCherry: inconclusive; MARV entry inh: 7.3µM*

What do the screens show for `CC(C)OC(=O)c1cc2c(ccn2C)n1CC(=O)N(Cc1ccccc1)c1ccc(F)cc1`?
VACV Venus inh: -19.4%; LASV entry inh: 5.01µM*; FMDV inh: 0.0%; Vaccinia mCherry: inconclusive; MARV entry inh: 5.17µM*

How did [O-][N+](=NC1C=Cc2ccccc21)C1C=Cc2ccccc21 (stereo not given) do in these assays?
VACV Venus inh: 7.2%; Vaccinia mCherry: inconclusive

Results for CCN1CCc2c(sc(NC(=O)c3cc4ccccc4cc3OC)c2C(N)=O)C1 ?
VACV Venus inh: inconclusive; LASV entry inh: -1.8%[46.1 µM]; FMDV inh: -7.9%; Vaccinia mCherry: 14.1µM*; MARV entry inh: 11.2µM*

Results for Cc1c(C(=O)Nc2ccccc2)cnn1-c1ccccc1 ?
VACV Venus inh: -11.0%; LASV entry inh: inconclusive; FMDV inh: 8.0%; Vaccinia mCherry: -22.5%; MARV entry inh: inconclusive

What do the screens show for `CN1/C(=C\C=N\NC(=O)c2cccnc2)C(C)(C)c2ccccc21`?
FMDV inh: -9.6%

What do the screens show for `Cc1cccc(CS(=O)(=O)c2nnc([C@H](Cc3ccccc3)NC(=O)OC(C)(C)C)o2)c1`?
LASV entry inh: -10.2%; FMDV inh: 31.6µM*; MARV entry inh: 16.4µM*

What do the screens show for `COc1ccc(C(=O)O/N=C(\N)c2ccc(OC)c(OC)c2)c(OC)c1`?
FMDV inh: 16.1%; MARV entry inh: 1.2%

What do the screens show for `Cc1ccc(NC(=O)CCl)cc1S(=O)(=O)N1CCCCCC1`?
VACV Venus inh: -14.5%; LASV entry inh: -24.8%; FMDV inh: 22.4µM*; Vaccinia mCherry: -11.5%; MARV entry inh: inconclusive

Results for COC(=O)Cc1[nH]n(-c2ccccc2)c(=O)c1C(C)=Nc1ccccc1 ?
VACV Venus inh: -2.0%; LASV entry inh: 18.8%; FMDV inh: 56.9%; Vaccinia mCherry: -6.6%; MARV entry inh: 18.3%[46.1 µM]

Results for Oc1ccc(CN2CCC(Cc3ccccc3)CC2)c2cccnc12 ?
VACV Venus inh: inconclusive; LASV entry inh: 2.82µM*; FMDV inh: inconclusive; Vaccinia mCherry: -20.6%; MARV entry inh: inconclusive

Results for Cc1ccc(OCCCCN2CCCCC2)c(C)c1 ?
FMDV inh: -8.3%

How did CCOC(=O)C1(c2ccccc2)CCN(CCC(=O)Nc2cccc(Br)c2)CC1 do in these assays?
VACV Venus inh: inconclusive; LASV entry inh: 12.6µM*; FMDV inh: -33.3%; Vaccinia mCherry: inconclusive; MARV entry inh: 2.82µM*

What do the screens show for `COc1cc(C2C3=C(Nc4ncnn42)c2ccccc2CC3)cc(OC)c1OC` (stereo not given)?
LASV entry inh: inconclusive; FMDV inh: 8.2%; MARV entry inh: 0.731µM*!

How did COc1ccc(-n2nc3c(N4CCC(C(=O)NCCc5ccccc5C)CC4)nnc(C)c3c2C)cc1 do in these assays?
VACV Venus inh: -22.8%; LASV entry inh: -14.5%[46.1 µM]; FMDV inh: -27.7%; Vaccinia mCherry: -0.6%; MARV entry inh: inconclusive

Results for C(=C\c1ccccc1)/C=N/Nc1nncc(-c2ccccc2)n1 ?
LASV entry inh: -0.2%; MARV entry inh: 31.6%

Results for Cc1cc(Sc2nnc(/N=C/N(C)C)s2)c2ccccc2n1 ?
FMDV inh: 14.1µM*

What do the screens show for `Cc1ccc(OCc2ccc(C(=O)Nc3c(C)nn(Cc4c(F)c(F)c(F)c(F)c4F)c3C)o2)c([N+](=O)[O-])c1`?
LASV entry inh: inconclusive; FMDV inh: inconclusive; MARV entry inh: 16.4µM*

Results for COc1ccc(/C=N\n2nnc3ccccc32)cc1 ?
VACV Venus inh: -5.8%; LASV entry inh: 1.41µM*; FMDV inh: -84.8%; Vaccinia mCherry: -11.4%; MARV entry inh: 2µM*

How did COc1ccc(NC(=O)c2ccco2)cc1NC(=O)c1cccc(OC(C)C)c1 do in these assays?
LASV entry inh: 10.3µM*; FMDV inh: -8.3%; MARV entry inh: inconclusive

How did CC(C)CO/N=C1\C[C@@H](O)[C@@H](O)[C@@H]2[C@@H]3C(=O)N(Cc4ccc5c(c4)OCO5)C(=O)[C@@H]3CC[C@H]12 do in these assays?
MARV entry inh: -29.9%[14.2 µM]

Results for COCCN(C(=O)COC(=O)/C=C/c1ccc(C(F)(F)F)cc1)c1c(N)n(Cc2ccccc2)c(=O)[nH]c1=O ?
VACV Venus inh: inconclusive; LASV entry inh: inconclusive; FMDV inh: -29.0%; Vaccinia mCherry: 12.6µM*; MARV entry inh: -29.1%

What do the screens show for `C=CCN1CCc2cccc3c2C1Cc1ccc(O)c(O)c1-3` (stereo not given)?
VACV Venus inh: -20.1%; FMDV inh: -0.5%; Vaccinia mCherry: -5.3%; MARV entry inh: 11.2µM*

What do the screens show for `O=C(O/N=C\c1ccc(N2CCCCC2)c([N+](=O)[O-])c1)c1cccc(Cl)c1`?
VACV Venus inh: -5.5%; LASV entry inh: -0.2%; FMDV inh: 2.8%; Vaccinia mCherry: inactive; MARV entry inh: -7.0%

What do the screens show for `Cc1ccc(-c2csc(N3CCC(NS(=O)(=O)c4ccc5c(c4)OCCO5)CC3)n2)cc1`?
VACV Venus inh: 8.91µM*; LASV entry inh: inconclusive; FMDV inh: inconclusive; Vaccinia mCherry: inconclusive; MARV entry inh: inconclusive

What do the screens show for `Nc1ccc2nc(-c3ccc(Cl)cc3)[nH]c2c1`?
VACV Venus inh: inconclusive; FMDV inh: -9.5%; Vaccinia mCherry: inconclusive

How did O=S(=O)(NCc1ccccc1)c1ccc(Cl)cc1 do in these assays?
LASV entry inh: -18.2%; FMDV inh: 79.6%; MARV entry inh: -18.4%

How did Cc1ccc(CSc2nnc(SCC(=O)N/N=C/c3c[nH]c4ccccc34)s2)cc1 do in these assays?
VACV Venus inh: -10.0%; LASV entry inh: inconclusive; FMDV inh: 6.5%; Vaccinia mCherry: inactive; MARV entry inh: inconclusive

How did CCc1ccc(-c2nc(CSCC(=O)NC3CC3)c(C)o2)cc1 do in these assays?
VACV Venus inh: -18.9%; LASV entry inh: inconclusive; FMDV inh: -15.8%; Vaccinia mCherry: inactive; MARV entry inh: 5.01µM*

Results for COc1ccc(OC)c(/C=N/NC(=O)c2cc3c(OC)cccc3[nH]2)c1 ?
VACV Venus inh: -18.4%[7.34 µM]; LASV entry inh: 2.6%; FMDV inh: -27.0%; Vaccinia mCherry: -11.9%[7.34 µM]; MARV entry inh: 10µM*

How did O=c1oc2ccccc2c2c1[C@H]1O[C@](c3ccsc3)(Cc3c1ccc1ccccc31)O2 do in these assays?
MARV entry inh: 5.2%[14.2 µM]

How did Oc1ccccc1-c1n[nH]c(-c2ccccc2O)n1 do in these assays?
VACV Venus inh: 3.98µM*; LASV entry inh: inconclusive; FMDV inh: -2.9%; Vaccinia mCherry: 2.82µM*; MARV entry inh: inconclusive
